5 molecules from PubChem BioAssay can be followed below.

The nature of experiment [1]: rapamycin-like changes in RPL19A-GFP expression – cell-based, S. cerevisiae, multiplex flow cytometry, primary screen (AID 1862; in the data active = percent of DMSO control GFP below about 86%;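 note: lower values mimic rapamycin by blocking the RPL19A rise seen in DMSO cells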). Particulars: S. cerevisiae RPL19A-GFP strain, flow cytometry fluorescence, 3 h; at 10 µM; stronger effect = lower value. (In flow cytometry, cells or beads pass a laser one at a time.)
Experiment [2] in a line: TOR pathway GLN3 branch reporter MEP2-GFP changes – S. cerevisiae, multiplex flow cytometry, primary screen (AID 1867;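 active = GFP response, as percent of the DMSO control, above the screen-wide mean plus 3 SD, about 139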;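 note: median GFP channel fluorescence of barcode-gated MEP2-GFP cells measured by flow cytometry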). As to conditions: S. cerevisiae MEP2-GFP strain, 3 h, at 10 µM, stronger effect = higher value, 100% means same as DMSO wells.
A short description of experiment [3]: TOR pathway RTG branch CIT2 reporter changes – S. cerevisiae, GFP fusion, multiplex flow cytometry, primary screen (AID 1870;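 active = percent response above a set limit, the screen-wide mean plus 3 SD, cut at about 130% in these data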;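 note: barcoded CIT2-GFP strain pooled with four other GFP strains with rapamycin as positive control; median GFP fluorescence per well over plate mean of DMSO wells so 100% = DMSO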). As to conditions: S. cerevisiae CIT2-GFP expression, 3 h, at 10 µM, stronger effect = higher value.
Experiment [4] is described as follows: TOR pathway LAP4-GFP level changes – S. cerevisiae, multiplex flow cytometry, primary screen (AID 1873;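 active = GFP signal, as percent of the solvent control, above the screen mean plus 3 SD, about 149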). Particulars: S. cerevisiae LAP4-GFP expression, 3 h, at 10 µM, stronger effect = higher value.
Experiment [5] in a line: yeast AGP1-GFP level changes, GLN3 branch – cell-based, multiplex flow cytometry, S. cerevisiae, primary screen (AID 1887;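 active = GFP signal above the screen-wide mean plus 3 SD, that is over about 124.5% of the solvent control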;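 note: AGP1-GFP fusion strain of S. cerevisiae within a five-strain barcoded multiplex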). As to conditions: 3 h, at 10 µM, stronger effect = higher value.
A short description of experiment [6]: reduced mouse 2C T cell binding to pMHC/ICAM-1 vesicles – MLPCN validation set, flow cytometry, LFA-1/ICAM-1 modulator project, pilot screen (AID 2523;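 active = response below a set limit, under 55% cells CD8-positive and vesicle-bound, and CD8 cells' 90th-percentile brightness under 279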;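 for vesicle binding response: mean PE anti-B7-1 fluorescence of CD8+ cells relative to row control; 100% = QL9-loaded vesicles with DMSO vehicle in the same plate row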). Particulars: 2C mouse CD8+ T cells, at 7 µM, stronger effect = lower value; double positive events: measured here: CD8+/vesicle+ event percentage.
For experiment [7], the target named is Integrin beta-1 (Homo sapiens) + Integrin alpha-4 (Homo sapiens) (UniProt P13612+P05556). Nature of the experiment: alpha4beta1 integrin LIBS antibody binding reduction – U937 cells, HUTS-21 mAb, flow cytometry, validation set, VLA-4 allosteric modulator project, pilot screen (AID 2674;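 active = inhibition above 50%, about 3 SD of the validation set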;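 note: antibody binding induced by the VLA-4 ligand LDV present at three times its Kd; 0% = LDV ligand with antibody and no compound and 100% = antibody without LDV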). As to conditions: HUTS-21 LIBS mAb binding, at 6.7 µM, stronger effect = higher value, binding induced by LDV ligand.

Experiment [8] is described as follows: calorie-restriction mimetic ROS inhibitors, yeast – validation compound set, pilot screen (AID 2706).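 Note: yeast exposed to compound for one week at 30 degrees C before staining; 100% = mean of all compound wells on the same plate.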 As to conditions: S. cerevisiae aging, superoxide DHE fluorescence; at 10 µM; stronger effect = lower value.
Experiment [9] has as its target Beta-adrenergic receptor kinase 1 (Homo sapiens) (UniProt P25098). Nature of the experiment: GRK2 binders displacing RNA aptamer, biochemical, validation, human GRK2, bead flow cytometry (AID 488806;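 active = aptamer binding inhibition above 30%, about 3 SD of noise from non-fluorescent compounds; inactive = inhibition at or below 30%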). Particulars: bead-bound GRK2, FAM-aptamer displacement, at 10 µM, stronger effect = higher value.
Experiment [10] concerns the target Beta-2 adrenergic receptor (Homo sapiens) (UniProt P07550). The experiment can be described thus: agonist-induced loss of surface beta2AR – cell-based, FAP fluorogen, flow cytometry, validation set, pilot screen (AID 504459;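 active = percent response above 42, roughly 3 SD of non-fluorescent test compounds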;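 note: agonist-driven loss of surface beta2AR via internalization measured by FAP dye flow cytometry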). As to conditions: Am2.2-beta2AR cells, at 10 µM, stronger effect = higher value.
Experiment [11] addresses AP-2 complex subunit beta (Homo sapiens) (UniProt P63010). Nature of the experiment: beta-arrestin/AP2 interaction blockers – biochemical, validation set, GST-AP2 beads, flow cytometry, pilot screen (AID 504541;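 active = inhibition above 54%, about 3 SD of non-fluorescent compounds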;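 note: AP2 carries R879A mutation and is captured from E. coli lysate; bead-bound FITC arrestin peptide fluorescence measuring arrestin peptide binding to AP2; 0% = DMSO wells and 100% = excess unlabeled arrestin peptide control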). As to conditions: FITC arrestin peptide, at 10 µM, stronger effect = higher value, AP2 beta2 appendage fragment, R879A mutant.
Experiment [12] can be described thus: cytosolic pH regulators acting via V-ATPase – S. cerevisiae, pHLuorin, HTS validation (AID 504600; in the data active = response above about 15%;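 note: plate controls were DMSO for no effect and reference compound for full effect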). As to conditions: V-ATPase proton transport, at 10 µM, stronger effect = higher value.
Experiment [13] concerns anti-desmoglein-3 scFv antibody binding to human DSG3. The experiment can be described thus: blockers of pathogenic pemphigus antibody–desmoglein-3 binding – biochemical, validation compound set, bead-based, flow cytometry, pilot screen (AID 588368;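 active = binding below the plate cutoff, the plate median minus 3 SD, with a reading above zero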;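 note: signal is the median channel fluorescence of bead-bound GFP antibody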). As to conditions: Protein G beads, DSG3-Fc, scFv-GFP binding, at 10 µM, stronger effect = lower value.
A short description of experiment [14]: Nile Red efflux blockade in pump-expressing yeast – validation compound set, multiplex, phenotypic, pilot screen (AID 588506;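 active = efflux inhibition above 0.42, the validation set average plus 4 SD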;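 note: Nile Red retained in cells so higher fluorescence means more efflux inhibition; 0 = negative control wells and 1 = enniatin B 25 µM full block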). As to conditions: S. cerevisiae pump-expressing triplex, Nile Red efflux flow cytometry; at 10 µM; stronger effect = higher value; the pumps come from Candida albicans.
Experiment [15] concerns the target ATP-binding cassette sub-family B member 6 (Homo sapiens) (UniProt Q9NP58). Nature of the experiment: blockers of ABCB6-driven porphyrin uptake – K562-ABCB6 cells, flow cytometry, validation set, pilot screen (AID 588550;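 active = inhibition above the screen-wide mean plus 3 SD, about 51%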;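 note: 0% = DMSO wells and 100% = benzethonium chloride 70 µM positive control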). As to conditions: K562-ABCB6 porphyrin accumulation, 1 h, at 10 µM, stronger effect = higher value.
The nature of experiment [16]: AML differentiation inducers, ER-HoxA9 marrow cells – cell-based, GFP/MAC1 double positive, flow cytometry, validation set, primary screen (AID 588685;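 active = differentiation response of at least 50%, scaled between solvent and reference control, from cells with both markers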;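 note: compound exposure lasts four days before antibody staining and flow analysis; 0% = DMSO wells and 100% = 5 µM fulvestrant positive control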). As to conditions: stronger effect = higher value, normalized: vehicle 0, fulvestrant 100.

SMILES strings stand for the structures. Where “and” joins values, the source holds several entries; their conditions need not be identical. Equal entries are not always repeated. Records with an inconclusive call do not appear. Calls of active or inactive are those of the source.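 Rule for the calls, unless noted: active = superoxide response below 65% of plate, a cut near 3 SD across the whole screen; inactive = the rest.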

Sequence of Beta-adrenergic receptor kinase 1 (Homo sapiens) (P25098 whole entry, looked up): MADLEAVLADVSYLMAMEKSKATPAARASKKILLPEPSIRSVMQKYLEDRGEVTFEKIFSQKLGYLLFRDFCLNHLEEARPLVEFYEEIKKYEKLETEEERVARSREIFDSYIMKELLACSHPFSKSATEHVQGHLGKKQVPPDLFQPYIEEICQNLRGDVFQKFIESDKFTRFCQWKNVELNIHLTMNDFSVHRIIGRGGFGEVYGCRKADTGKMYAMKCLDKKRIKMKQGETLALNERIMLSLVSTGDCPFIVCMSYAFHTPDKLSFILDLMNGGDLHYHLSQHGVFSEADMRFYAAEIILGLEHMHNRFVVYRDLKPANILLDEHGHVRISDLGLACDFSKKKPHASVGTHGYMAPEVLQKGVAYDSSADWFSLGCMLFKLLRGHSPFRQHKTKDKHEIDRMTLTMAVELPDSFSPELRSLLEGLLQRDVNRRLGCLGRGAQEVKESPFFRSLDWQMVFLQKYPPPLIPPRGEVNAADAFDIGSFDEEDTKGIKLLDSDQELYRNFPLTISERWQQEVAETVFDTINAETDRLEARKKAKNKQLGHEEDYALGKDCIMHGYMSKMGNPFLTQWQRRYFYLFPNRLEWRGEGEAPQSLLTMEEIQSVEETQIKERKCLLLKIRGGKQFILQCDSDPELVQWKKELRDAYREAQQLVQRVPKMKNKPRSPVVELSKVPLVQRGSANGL
Sequence of ATP-binding cassette sub-family B member 6 (Homo sapiens) (Q9NP58 whole entry, looked up): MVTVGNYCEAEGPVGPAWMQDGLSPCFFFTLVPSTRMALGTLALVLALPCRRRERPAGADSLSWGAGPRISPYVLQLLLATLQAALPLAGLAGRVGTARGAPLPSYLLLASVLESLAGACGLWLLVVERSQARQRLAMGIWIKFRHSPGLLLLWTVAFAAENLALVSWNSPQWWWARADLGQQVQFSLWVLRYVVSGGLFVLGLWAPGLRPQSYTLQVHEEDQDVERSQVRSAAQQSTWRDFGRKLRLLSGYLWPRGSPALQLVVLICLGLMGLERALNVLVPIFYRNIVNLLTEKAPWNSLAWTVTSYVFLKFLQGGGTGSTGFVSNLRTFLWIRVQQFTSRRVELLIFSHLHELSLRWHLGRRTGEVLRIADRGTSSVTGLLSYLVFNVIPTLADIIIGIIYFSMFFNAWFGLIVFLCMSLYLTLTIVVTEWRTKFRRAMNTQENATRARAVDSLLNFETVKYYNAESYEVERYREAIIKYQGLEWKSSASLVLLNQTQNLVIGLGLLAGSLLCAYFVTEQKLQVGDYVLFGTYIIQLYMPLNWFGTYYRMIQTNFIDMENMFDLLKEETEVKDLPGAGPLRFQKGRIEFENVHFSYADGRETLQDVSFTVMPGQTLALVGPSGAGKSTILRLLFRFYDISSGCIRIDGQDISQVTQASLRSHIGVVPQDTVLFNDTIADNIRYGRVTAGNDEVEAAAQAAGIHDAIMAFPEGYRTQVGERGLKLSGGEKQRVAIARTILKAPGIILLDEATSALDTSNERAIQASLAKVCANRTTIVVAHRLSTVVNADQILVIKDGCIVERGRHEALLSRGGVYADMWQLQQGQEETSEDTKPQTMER
Sequence of Integrin beta-1 (Homo sapiens) + Integrin alpha-4 (Homo sapiens) (P05556 whole entry, looked up): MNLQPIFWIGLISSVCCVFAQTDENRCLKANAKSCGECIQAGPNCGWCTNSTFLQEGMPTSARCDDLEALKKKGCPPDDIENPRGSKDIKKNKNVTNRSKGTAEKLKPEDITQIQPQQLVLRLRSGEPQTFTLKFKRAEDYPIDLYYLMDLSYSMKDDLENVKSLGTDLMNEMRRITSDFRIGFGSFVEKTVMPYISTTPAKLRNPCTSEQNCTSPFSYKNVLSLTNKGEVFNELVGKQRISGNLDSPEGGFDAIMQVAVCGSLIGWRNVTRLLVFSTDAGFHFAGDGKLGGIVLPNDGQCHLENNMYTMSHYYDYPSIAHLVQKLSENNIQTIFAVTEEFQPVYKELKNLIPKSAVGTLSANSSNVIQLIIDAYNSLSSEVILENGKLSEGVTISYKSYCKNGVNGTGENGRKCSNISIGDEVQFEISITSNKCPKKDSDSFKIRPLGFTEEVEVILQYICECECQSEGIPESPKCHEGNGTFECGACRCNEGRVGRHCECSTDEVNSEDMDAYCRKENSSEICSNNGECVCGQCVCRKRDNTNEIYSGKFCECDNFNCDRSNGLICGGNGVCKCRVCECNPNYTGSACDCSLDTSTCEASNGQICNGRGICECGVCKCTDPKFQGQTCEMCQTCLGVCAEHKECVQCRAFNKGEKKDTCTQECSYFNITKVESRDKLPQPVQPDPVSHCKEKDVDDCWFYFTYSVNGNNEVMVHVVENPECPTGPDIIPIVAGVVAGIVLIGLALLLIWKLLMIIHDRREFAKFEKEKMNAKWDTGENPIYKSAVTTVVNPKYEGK
Sequence of Integrin beta-1 (Homo sapiens) + Integrin alpha-4 (Homo sapiens) (P13612 whole entry, looked up): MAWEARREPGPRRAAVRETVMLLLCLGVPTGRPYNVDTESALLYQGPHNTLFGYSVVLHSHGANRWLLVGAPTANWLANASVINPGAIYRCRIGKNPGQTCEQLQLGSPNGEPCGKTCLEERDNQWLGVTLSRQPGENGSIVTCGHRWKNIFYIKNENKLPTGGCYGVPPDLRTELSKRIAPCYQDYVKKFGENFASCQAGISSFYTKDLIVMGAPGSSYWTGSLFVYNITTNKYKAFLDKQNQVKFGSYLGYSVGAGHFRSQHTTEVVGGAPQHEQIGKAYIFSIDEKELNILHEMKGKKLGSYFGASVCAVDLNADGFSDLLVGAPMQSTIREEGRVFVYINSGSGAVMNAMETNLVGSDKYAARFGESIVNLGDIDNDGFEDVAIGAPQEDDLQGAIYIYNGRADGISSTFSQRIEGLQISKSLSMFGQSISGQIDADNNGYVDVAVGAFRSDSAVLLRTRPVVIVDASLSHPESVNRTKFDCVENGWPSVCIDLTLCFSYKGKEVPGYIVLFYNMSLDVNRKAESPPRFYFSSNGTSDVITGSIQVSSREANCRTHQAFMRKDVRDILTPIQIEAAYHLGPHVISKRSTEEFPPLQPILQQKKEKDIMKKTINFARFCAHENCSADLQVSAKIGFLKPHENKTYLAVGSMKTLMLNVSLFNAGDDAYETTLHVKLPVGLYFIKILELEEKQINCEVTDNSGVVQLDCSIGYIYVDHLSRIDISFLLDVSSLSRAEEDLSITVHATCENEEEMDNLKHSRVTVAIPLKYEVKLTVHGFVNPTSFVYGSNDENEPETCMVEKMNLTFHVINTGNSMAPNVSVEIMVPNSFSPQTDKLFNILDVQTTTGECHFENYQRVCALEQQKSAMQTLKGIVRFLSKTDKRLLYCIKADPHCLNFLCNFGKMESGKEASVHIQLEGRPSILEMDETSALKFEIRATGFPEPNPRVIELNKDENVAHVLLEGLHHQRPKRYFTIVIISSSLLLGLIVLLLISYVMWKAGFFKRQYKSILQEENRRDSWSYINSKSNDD
Sequence of AP-2 complex subunit beta (Homo sapiens) (P63010 whole entry, looked up, the tested form may be a part, one chain of several): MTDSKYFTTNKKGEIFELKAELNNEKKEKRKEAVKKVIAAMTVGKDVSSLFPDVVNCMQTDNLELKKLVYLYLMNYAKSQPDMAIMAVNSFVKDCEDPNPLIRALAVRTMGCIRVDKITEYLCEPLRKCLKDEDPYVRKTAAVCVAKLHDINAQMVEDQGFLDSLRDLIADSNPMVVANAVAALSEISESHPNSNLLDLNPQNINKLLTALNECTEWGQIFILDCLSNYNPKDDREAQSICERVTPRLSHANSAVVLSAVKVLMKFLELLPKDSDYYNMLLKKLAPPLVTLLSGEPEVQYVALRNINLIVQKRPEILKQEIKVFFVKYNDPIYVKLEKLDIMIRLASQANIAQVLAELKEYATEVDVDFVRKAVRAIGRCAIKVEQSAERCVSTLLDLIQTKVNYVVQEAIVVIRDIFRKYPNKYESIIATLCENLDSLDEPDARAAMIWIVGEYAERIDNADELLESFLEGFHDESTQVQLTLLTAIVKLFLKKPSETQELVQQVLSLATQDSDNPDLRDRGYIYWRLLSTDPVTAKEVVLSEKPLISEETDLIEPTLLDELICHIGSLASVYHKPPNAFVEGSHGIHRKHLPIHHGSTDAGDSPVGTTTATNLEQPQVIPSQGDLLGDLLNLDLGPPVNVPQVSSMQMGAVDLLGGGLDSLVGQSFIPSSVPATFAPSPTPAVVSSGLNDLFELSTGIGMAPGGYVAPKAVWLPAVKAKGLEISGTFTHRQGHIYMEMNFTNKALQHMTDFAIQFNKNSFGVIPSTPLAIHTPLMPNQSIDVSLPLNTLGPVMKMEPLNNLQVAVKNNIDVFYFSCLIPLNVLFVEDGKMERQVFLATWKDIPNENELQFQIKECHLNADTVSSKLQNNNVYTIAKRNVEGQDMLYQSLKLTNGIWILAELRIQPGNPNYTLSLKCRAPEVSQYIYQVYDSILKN
Sequence of Beta-2 adrenergic receptor (Homo sapiens) (P07550 whole entry, looked up): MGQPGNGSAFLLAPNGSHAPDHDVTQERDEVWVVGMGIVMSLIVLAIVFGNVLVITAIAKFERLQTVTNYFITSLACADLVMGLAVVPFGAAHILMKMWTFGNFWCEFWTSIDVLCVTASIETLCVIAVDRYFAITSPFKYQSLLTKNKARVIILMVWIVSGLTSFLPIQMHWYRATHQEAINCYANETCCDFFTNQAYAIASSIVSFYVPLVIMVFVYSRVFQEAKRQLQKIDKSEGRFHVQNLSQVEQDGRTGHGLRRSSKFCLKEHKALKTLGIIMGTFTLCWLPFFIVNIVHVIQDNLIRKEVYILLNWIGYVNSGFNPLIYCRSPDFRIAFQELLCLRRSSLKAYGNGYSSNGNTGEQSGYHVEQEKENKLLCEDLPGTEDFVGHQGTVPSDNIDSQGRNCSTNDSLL

The inhibition is the relative decrease from the control value, in per cent. With `CCNC(=S)N1CCN(CCN2C(=O)c3cccc4cccc(c34)C2=O)CC1`, the percent of DMSO control GFP in experiment [1] was 103% (inactive). Further, the GFP response vs DMSO in [2] is 97.7% (inactive); in [4], 95.9% (inactive). Further, the percent response of DMSO control in [3] is 106% (inactive). For the same molecule, the GFP response, % of DMSO in experiment [5] is 107% (inactive). For the same molecule, in experiment [6], the double positive events was 63.5%. Also, the vesicle binding response in experiment [6] was 143% (inactive). Moreover, the inhibition is -26.6% (inactive) in [7], -15.4% (inactive) in experiment [11] and -13% (inactive) in experiment [15]. In addition, the superoxide response (% of plate) in experiment [8] was 96.9% (inactive). Further, in [9], the aptamer binding inhibition is 0% (inactive). Also, the response in [10] is -20.5% (inactive); in experiment [12] it was 1.54% (inactive). The binding (% of control) in [13] was 104% (inactive). Also, the efflux inhibition (fraction of control) in experiment [14] is -0.195 (inactive). The differentiation response in [16] was -8.96% (inactive).

With `Cn1c(=O)c2[nH]cnc2n(C)c1=O`, in experiment [1], the percent of DMSO control GFP is 90.9% (inactive). The GFP response vs DMSO is 133% (inactive) in [2] and 80.9% (inactive) in [4]. Besides, the percent response of DMSO control in experiment [3] is 96.6% (inactive). In addition, the GFP response, % of DMSO in experiment [5] is 87.7% (inactive). The double positive events in experiment [6] stood at 67.8%. Besides, the vesicle binding response in experiment [6] is 159% (inactive). Also, the inhibition in [7] was -1.3% (inactive); in [11], -6.69% (inactive); in [15], 9% (inactive). Further, the superoxide response (% of plate) in experiment [8] is 95.3% (inactive). Also, the aptamer binding inhibition in [9] is 4% (inactive). Also, the figures for the response in [10] and in experiment [12] were -0.49% (inactive) and -2.04% (inactive), respectively. Also, in experiment [13], the binding (% of control) is 101% (inactive). Further, the efflux inhibition (fraction of control) in [14] is -0.46 (inactive). In [16], the differentiation response was -2.46% (inactive).

`O=C(OCCN1CCOCC1)c1cccs1`: in experiment [1], the percent of DMSO control GFP was 104% (inactive). Moreover, the results for the GFP response vs DMSO in [2] and in experiment [4] were 98.3% (inactive) and 94.7% (inactive), respectively. Moreover, the percent response of DMSO control in experiment [3] was 113% (inactive). Also, the GFP response, % of DMSO in [5] was 103% (inactive). Moreover, the double positive events in experiment [6] worked out at 64.9%. Moreover, in [6], the vesicle binding response was 260% (inactive). Also, the inhibition in experiment [7] is -3.57% (inactive); in experiment [11], -4.4% (inactive); in experiment [15] it was 1% (inactive). The superoxide response (% of plate) in experiment [8] is 88.9% (inactive). Also, the aptamer binding inhibition in experiment [9] was 2% (inactive). Besides, the response in experiment [10] was -11.6% (inactive); in experiment [12] it was 0.26% (inactive). For the same molecule, the binding (% of control) in [13] is 91.9% (inactive). Moreover, the efflux inhibition (fraction of control) in [14] is 0.02 (inactive). Further, in experiment [16], the differentiation response is 0.24% (inactive).

Regarding `O=C1NC(=O)C(c2ccccc2)(c2ccccc2)N1`, the percent of DMSO control GFP in [1] was 102% (inactive). Further, the GFP response vs DMSO in experiment [2] was 107% (inactive); in [4], 93.3% (inactive). The percent response of DMSO control in [3] was 93.9% (inactive). For the same molecule, the GFP response, % of DMSO in experiment [5] is 99.6% (inactive). Besides, in experiment [6], the double positive events is 58.7% and 60.5%. In experiment [6], the vesicle binding response was 114% (inactive) and 142% (inactive). In addition, the inhibition was 20.4% (inactive) and -2.11% (inactive) in experiment [7]; 1.12% (inactive) and -5.85% (inactive) in experiment [11]; 11% (inactive) and 12% (inactive) in experiment [15]. In addition, the superoxide response (% of plate) in [8] was 102% (inactive) and 98.5% (inactive). Moreover, the aptamer binding inhibition in experiment [9] is -2% (inactive) and 2% (inactive). Further, the response in [10] is 5.51% (inactive); in experiment [12] it was 8.2% (inactive) and -0.2% (inactive). In addition, in experiment [13], the binding (% of control) is 97% (inactive) and 99.3% (inactive). In addition, the efflux inhibition (fraction of control) in experiment [14] is -0.44 (inactive) and 0.29 (inactive). Moreover, the differentiation response in experiment [16] was -0.18% (inactive) and -8.27% (inactive).

Turning to `COc1ccc(C(=O)Nc2cccc3cccnc23)cc1OC`, the percent of DMSO control GFP in experiment [1] was 102% (inactive). Moreover, the GFP response vs DMSO in [2] is 105% (inactive); in [4], 119% (inactive). Also, the percent response of DMSO control in experiment [3] is 105% (inactive). In experiment [5], the GFP response, % of DMSO is 96.3% (inactive). In addition, in experiment [6], the double positive events was 49.8%. Besides, the vesicle binding response in [6] is 156% (inactive). The inhibition in [7] is -18.5% (inactive); in experiment [11] it was -6.27% (inactive); in experiment [15], 0% (inactive). For the same molecule, in experiment [8], the superoxide response (% of plate) was 103% (inactive). In experiment [9], the aptamer binding inhibition was -4% (inactive). Further, the response was 10.2% (inactive) in experiment [10] and -0.52% (inactive) in [12]. Further, in experiment [13], the binding (% of control) is 103% (inactive). In addition, the efflux inhibition (fraction of control) in experiment [14] was -0.33 (inactive). The differentiation response in experiment [16] was -17.7% (inactive).
